Data on 39 compounds can be found in PubChem BioAssay (NCI).

The structures appear in SMILES notation. About 83,000 compounds went through this panel and 20% of them were active in at least one assay; those are over-represented in the sample as a whole.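 In brief: 96-well plates, 48 h treatment, single concentration, percent growth endpoint.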 Values without a mark were called inactive. Calls of active or inactive are those of the source. Rule for the calls: active = growth percent below 10; inactive = the rest.

The subject of the first assay is HCT-116 colon. In words: NCI-60 one-dose screen, 48 h (100 = growth as untreated, 0 = no growth, -100 = all killed). As to conditions: 10 µM.
`S=c1[nH]ccn1-c1ccccc1Cl`: the growth is 107%.

As for `COc1cc2cc(c1Cl)N(C)C(=O)C[C@H](OC(=O)[C@H](C)N(C)C(C)=O)[C@]1(C)O[C@H]1[C@H](C)[C@@H]1C[C@@](O)(NC(=O)O1)[C@H](OC)C=C/C=C(\C)C2`, the growth was -18.6% (active).

Consider `NC(=S)N/N=C/c1ccc(N)cc1`, for which the growth is 94.1%.

In the case of `C/C(=N\NC(=O)c1ccccc1N)c1ccccc1O`, the growth was 7.72% (active).

In the case of `O=C(O)c1ccccc1NCc1ccco1`, the growth was 105%.

In the case of `CC(=O)OC(OC(C)=O)C1CCCO1` (stereo not given), the growth is 91.3%.

With `CC1(C)Nc2cccc3c(N=Nc4ccc(N=Nc5ccccc5)c5ccccc45)ccc(c23)N1`, the growth was 70.5%.

`CCCC1(c2ccccc2)NC(=O)NC1=O` (stereo not given): the growth is 99.3%.

Take `CC(=O)Nc1c(C)cc(C)cc1C`: the growth was 102%.

Take `Cc1cc(/C=C/c2ccc3cc(N(C)C)ccc3[n+]2C)c(C)n1-c1ccccc1`: the growth is -10.3% (active).

Regarding `CCOc1ccccc1/C=N/Nc1nc2ccccc2o1`, the growth was 102%.

As to `C=CCc1cc(C(C)=O)cc(OC)c1O`, the growth is 102%.

Take `Cc1cc(C)c(CC(=O)O)c(C)c1`: the growth is 105%.

For the compound `C=CC[N+](C)(C)C`, the growth is 104%.

`CC(=O)OCC1CCCO1` (stereo not given): the growth was 105%.

Consider `CN(C)CCN(Cc1ccccc1)c1ccccc1`, for which the growth was 113%.

Turning to `O=C(O)CSCSCC(=O)O`, the growth is 106%.

On to `COc1cc2c(cc1O)CC[C@@H]1C2CC[C@@]2(C)C1CC[C@@H]2O` (stereo not given in full), for which the growth is 7.39% (active).

The next assay deals with HCC-2998 colon. Described as above. As to conditions: 10 µM.
As to `c1ccc(Sc2ccccc2)cc1`, the growth was 105%.

Take `CCCCC(O)c1ccccc1` (stereo not given): the growth is 104%.

In the case of `C[N+](C)=c1ccc2nc3c(cc(Nc4ccccc4)c4ccccc43)oc-2c1`, the growth is 75.6%.

For the compound `CCc1nc(N)nc(N)c1-c1ccc(Cl)cc1`, the growth is 75.9%.

On to `N#CC(=Nc1cccc(F)c1)C1=C(O)c2ccccc2C1=O`, for which the growth was 101%.

For `COC(=O)c1ccccc1N(C)C`, the growth was 113%.

`COc1ccc(C(=O)C(Br)C(Br)C(=O)O)cc1` (stereo not given): the growth was 113%.

Regarding `COC1=CC(=O)c2nc(Cl)ccc2C1=O`, the growth was 100%.

Consider `O=C(NCc1ccco1)Nc1c(Cl)cc(Cl)cc1Cl`, for which the growth is 102%.

Regarding `CC[N+](C)(CC)CCO`, the growth is 102%.

In the case of `COc1cc(/C=C/C(=O)c2ccccc2)cc(OC)c1OC`, the growth is 94.3%.

With `N#Cc1c(N)sc(=S)c2c1CCCC2`, the growth is 106%.

In the case of `CNc1nc(NC)c2cn[nH]c2n1`, the growth is 100%.

For `NCCC(=O)c1ccc(Cl)cc1`, the growth is 97.6%.

On to `COc1ccc(NC(=O)CCl)cc1`, for which the growth is 99.6%.

In the case of `O=[N+]([O-])c1ccc(CO)cc1`, the growth is 96.1%.

Turning to `c1ccc(Cc2ccccc2)cc1`, the growth was 106%.

As for `S=c1[nH]ccn1-c1ccccc1Cl`, the growth is 113%.

For the compound `COc1cc2cc(c1Cl)N(C)C(=O)C[C@H](OC(=O)[C@H](C)N(C)C(C)=O)[C@]1(C)O[C@H]1[C@H](C)[C@@H]1C[C@@](O)(NC(=O)O1)[C@H](OC)C=C/C=C(\C)C2`, the growth is -32% (active).

With `NC(=S)N/N=C/c1ccc(N)cc1`, the growth was 104%.

Turning to `C/C(=N\NC(=O)c1ccccc1N)c1ccccc1O`, the growth was 67.5%.

In the case of `O=C(O)c1ccccc1NCc1ccco1`, the growth is 80.9%.

For the compound `CC1(C)Nc2cccc3c(N=Nc4ccc(N=Nc5ccccc5)c5ccccc45)ccc(c23)N1`, the growth is 93.2%.

On to `CCCC1(c2ccccc2)NC(=O)NC1=O` (stereo not given), for which the growth is 100%.

Take `CC(=O)Nc1c(C)cc(C)cc1C`: the growth is 104%.

For `Cc1cc(/C=C/c2ccc3cc(N(C)C)ccc3[n+]2C)c(C)n1-c1ccccc1`, the growth is 0.715% (active).

For `CCOc1ccccc1/C=N/Nc1nc2ccccc2o1`, the growth is 62.2%.

As to `C=CCc1cc(C(C)=O)cc(OC)c1O`, the growth was 96.3%.

As for `Cc1cc(C)c(CC(=O)O)c(C)c1`, the growth is 111%.

Consider `C=CC[N+](C)(C)C`, for which the growth was 103%.

For `CC(=O)OCC1CCCO1` (stereo not given), the growth was 84.8%.

On to `CN(C)CCN(Cc1ccccc1)c1ccccc1`, for which the growth is 105%.

As to `O=C(O)CSCSCC(=O)O`, the growth was 109%.

The next assay has as its system KM12 colon. Described as above. Conditions: 10 µM.
Consider `c1ccc(Sc2ccccc2)cc1`, for which the growth is 102%.

With `CCCCC(O)c1ccccc1` (stereo not given), the growth is 106%.

Consider `C[N+](C)=c1ccc2nc3c(cc(Nc4ccccc4)c4ccccc43)oc-2c1`, for which the growth is 62.5%.

With `CCc1nc(N)nc(N)c1-c1ccc(Cl)cc1`, the growth was 82.5%.

Turning to `FC(F)(F)c1ccc2c(c1)N(CCCN1CCN(C3CC3)CC1)c1ccccc1S2`, the growth is 59.6%.

Take `N#CC(=Nc1cccc(F)c1)C1=C(O)c2ccccc2C1=O`: the growth was 102%.

In the case of `COC(=O)c1ccccc1N(C)C`, the growth is 107%.

For `COc1ccc(C(=O)C(Br)C(Br)C(=O)O)cc1` (stereo not given), the growth is 111%.

As for `COC1=CC(=O)c2nc(Cl)ccc2C1=O`, the growth was 91.3%.

In the case of `O=C(NCc1ccco1)Nc1c(Cl)cc(Cl)cc1Cl`, the growth was 104%.

`O=[N+]([O-])c1cccc(N=Nc2ccc(O)cc2O)c1`: the growth was 90.9%.

Turning to `CC[N+](C)(CC)CCO`, the growth was 110%.

In the case of `COc1cc(/C=C/C(=O)c2ccccc2)cc(OC)c1OC`, the growth was 12.6%.

Regarding `N#Cc1c(N)sc(=S)c2c1CCCC2`, the growth was 110%.

Regarding `CNc1nc(NC)c2cn[nH]c2n1`, the growth was 105%.

For the compound `NCCC(=O)c1ccc(Cl)cc1`, the growth is 98.1%.

For the compound `C[C@]12CC[C@@H]3c4ccc(OCC(=O)O)cc4CC[C@H]3[C@@H]1CCC2=O`, the growth is 105%.

Turning to `COc1ccc(NC(=O)CCl)cc1`, the growth is 85.5%.

Consider `O=[N+]([O-])c1ccc(CO)cc1`, for which the growth is 105%.

On to `NNc1ccccc1C(=O)O`, for which the growth was 108%.

With `c1ccc(Cc2ccccc2)cc1`, the growth was 98.9%.

In the case of `S=c1[nH]ccn1-c1ccccc1Cl`, the growth was 104%.

With `COc1cc2cc(c1Cl)N(C)C(=O)C[C@H](OC(=O)[C@H](C)N(C)C(C)=O)[C@]1(C)O[C@H]1[C@H](C)[C@@H]1C[C@@](O)(NC(=O)O1)[C@H](OC)C=C/C=C(\C)C2`, the growth is -42.3% (active).

On to `NC(=S)N/N=C/c1ccc(N)cc1`, for which the growth was 103%.

Take `C/C(=N\NC(=O)c1ccccc1N)c1ccccc1O`: the growth is 46.3%.

Consider `O=C(O)c1ccccc1NCc1ccco1`, for which the growth was 117%.

Turning to `CC(=O)OC(OC(C)=O)C1CCCO1` (stereo not given), the growth is 101%.

With `CC1(C)Nc2cccc3c(N=Nc4ccc(N=Nc5ccccc5)c5ccccc45)ccc(c23)N1`, the growth was 106%.

`CCCC1(c2ccccc2)NC(=O)NC1=O` (stereo not given): the growth is 110%.

As to `CC(=O)Nc1c(C)cc(C)cc1C`, the growth was 103%.

With `Cc1cc(/C=C/c2ccc3cc(N(C)C)ccc3[n+]2C)c(C)n1-c1ccccc1`, the growth is -62.1% (active).

For `CCOc1ccccc1/C=N/Nc1nc2ccccc2o1`, the growth was 86.4%.

For the compound `C=CCc1cc(C(C)=O)cc(OC)c1O`, the growth is 96.6%.

Turning to `Cc1cc(C)c(CC(=O)O)c(C)c1`, the growth was 103%.

As to `C=CC[N+](C)(C)C`, the growth is 114%.

For the compound `CC(=O)OCC1CCCO1` (stereo not given), the growth is 102%.

Consider `CN(C)CCN(Cc1ccccc1)c1ccccc1`, for which the growth is 113%.

`O=C(O)CSCSCC(=O)O`: the growth was 109%.

On to `COc1cc2c(cc1O)CC[C@@H]1C2CC[C@@]2(C)C1CC[C@@H]2O` (stereo not given in full), for which the growth was 33.5%.
